# According to PubChem BioAssay AID1981 (Southern Research Specialized Biocontainment Screening …, 2009):
# The whole screen tested about 2,200 compounds, of which about 480 (22%) were called active. No rule for the calls is given here. These entries were drawn from the full list. A call without a number means that no potency is given here. Potency and affinity values are given separately.
# Test: S. Typhimurium GFP fluorescence dose response in modified counterscreen for PhoP regulon inhibitor project (AID 1981)
# Details: 4 h; series mostly up to 150 µM
row,SMILES,outcome
1,Cc1ccc(-c2[nH]c(-c3ccc(Cl)cc3)nc2SCC(=O)NCC2CCCO2)cc1 (configuration not stated),inactive
2,S=C(NN=C1C2CC3CC(C2)CC1C3)Nc1ccccc1,inactive
3,Cc1ccc(C(C(=O)NCc2ccco2)N(CCc2ccccc2)C(=O)Cn2nnc3ccccc32)o1 (configuration not stated),inactive
4,O=C(Nc1cccc(-c2cn3cccnc3n2)c1)c1ccco1,inactive
5,Cn1c(NCc2ccccc2O)nc2ccccc21,inactive
6,N/C(=N\OC(=O)c1ccc(F)cc1)c1nonc1N,inactive
7,CNC(=O)c1ccc(-c2ccc(F)cc2)s1,inactive
8,COc1cc(/C=C2/SC(=S)N(CC(=O)Nc3cccnc3)C2=O)cc(OC)c1OC,inactive
9,CCCCCCC(=O)N(O)C1CC(=O)N(c2ccc(C)cc2)C1=O (configuration not stated),inactive
10,C=CCNC(=S)NNC(=O)c1cccn(Cc2ccc(Cl)cc2)c1=O,inactive
11,Nc1cc(Br)c(N)c(Br)c1,inactive
12,CC(=O)NC1C(c2nc3ccccc3s2)=C(c2ccccc2)C(=O)N1c1ccc(C)cc1 (configuration not stated),inactive
13,CC1Cc2ccccc2N1C(=O)COC(=O)c1ccc(S(=O)(=O)N(C)C)cc1 (configuration not stated),inactive
14,COC(=O)Cc1c(O)ccn(Cc2ccc(F)cc2)c1=O,inactive
15,CCc1c(C)c2cc(Cl)c(O)c(CN(C)C)c2oc1=O,inactive
16,CC1=CC(C)(C)n2c(O)c(C3=NC(=S)NC3=O)c3cc(OC(=O)c4cccc5ccccc45)cc1c32,inactive

row,SMILES,outcome
1,Cn1c(=N)n(CC(=O)c2ccc(Br)s2)c2ccccc21,inactive
2,N=c1n(CC(=O)c2ccc([N+](=O)[O-])cc2)c2ccccc2n1Cc1ccccc1,inactive
3,COc1cc(S(=O)(=O)N2CCCCC2)ccc1NC=O,inactive
4,NC1=Nc2ccccc2Oc2ccccc21,inactive
5,NC1=NC(=Nc2cccc(Cl)c2)c2ccccc21,inactive
6,c1ccc2c(C3=NNC(=NC4CCCCC4)SC3)c[nH]c2c1,inactive
7,CN(C)S(=O)(=O)Nc1ccc(C(=O)O)cc1,inactive
8,COc1cccc(OCC(O)CN2CCN(c3ccccn3)CC2)c1 (configuration not stated),inactive
9,Cn1c(SCC(=O)NC(=O)c2cccc([N+](=O)[O-])c2)nnc1-c1ccc(F)cc1,inactive
10,O=C(Cn1cc[n+](CC(=O)c2ccccc2)c1)c1ccccc1,inactive
11,C/C(=N/Nc1nc(-c2ccccc2)cc(-c2ccc(F)cc2)n1)c1cccc(N)c1,inactive
12,c1ccc(-c2nnc(SCCC3OCCCO3)o2)cc1,inactive
13,CC1(C)CC2CC(C)(CN2C(=O)COC(=O)c2n[nH]c(=O)c3ccccc23)C1 (configuration not stated),inactive
14,Fc1ccccc1COc1ccc(Br)cc1CNCc1ccncc1,inactive
15,O=[N+]([O-])c1ccccc1CNc1ccc(F)c(Cl)c1,inactive
16,c1ccc(COc2ccccc2CNCc2cccnc2)cc1,inactive
